Autophagy mod = autophagy modulators in MEF cells, primary screen, imaging, high-content, MEF GFP-LC3; MEF GFP-LC3 puncta imaging; test concentration mostly 10 µM; calls only at 10 µM (by protocol); 190,000 compounds, 0.98% hits; AID 463193, 2010;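 active = percentage of spot-positive cells more than 3 SD above its plate mean, without a fluorescence outlier flag or 80% toxicity; inconclusive = no clear call, values can overlap the other calls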;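 note: spot-positive cell cutoff set from DMSO-treated cells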
WT yeast gro inh = growth inhibition of WT strain, primary screen, mitochondrial fusion inhibitor project, WT and mutant strains, chemical genetic; mitochondrial fusion phenotypic screen; inhibition, % at 10 µM; 190,000 compounds, 2.1% hits; AID 1362, 2008; in the data active = inhibition above about 58%; tested in S. cerevisiae
Ins promoter up = insulin promoter activators in MIN6 cells, imaging, high-content screening, mouse beta cells. 190,000 compounds, 0.3% hits. MIN6 insulin promoter-GFP reporter; stronger effect = higher value. z-score at 5 µM;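 active = z-score above 3 at 5 µM with at least 500 cells counted in the well; inconclusive = wells under 500 cells, flagged as cytotoxic or low count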
L major viab = Leishmania major promastigote growth inhibition, primary screen. Leishmania major promastigotes, resazurin fluorescence viability. inhibition, % at 10 µM. 200,000 compounds, 9% hits; in the data active = inhibition above about 50%;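 note: promastigotes grown with compound for 44 hours at 28 °C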
Insulin prom inh = inhibitors of insulin promoter-driven GFP, primary screen, imaging, TRM-6 cells (human fetal islet line), eGFP reporter, cell count | reporter expression induced with tamoxifen | 130,000 compounds, 0.9% hits | inhibition, % at 2 µM;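 active = inhibition above the mean plus 3 SD, with well images judged a real hit on visual review, cut at about 60% in these data, passing the limit was not always enough; inconclusive = inhibition over the cutoff but images rejected on review; inactive = inhibition not above the cutoff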
Starred values were filed as active, the others as inactive; i = inactive; ? = inconclusive; . = not tested or not shown; + = active, no number. Compounds with a hit are over-represented: about 11% of the library has one in this group of screens.

SMILES	Autophagy mod	WT yeast gro inh	Ins promoter up	L major viab	Insulin prom inh
COc1ccc(N2C(=O)CSC2c2ccccc2[N+](=O)[O-])cc1 (stereo unspecified)	i	6	-0.03	7	0
CCCNCc1cc(Cl)c(OCC)c(Cl)c1	i	-20	.	-2	67
CNc1ccc(Br)cc(C(=O)/C=C/c2ccc(OC)cc2OC)c1=O	i	28	0.38	6	24
CCN(CC)S(=O)(=O)c1ccc(N2CCOCC2)c(NS(=O)(=O)c2cc(C(C)(C)C)ccc2C)c1	i	-7	-1.4	93*	-3
CCOC(=O)COc1ccc(S(=O)(=O)N2CCN(c3ccccc3)CC2)cc1	i	11	-0.02	-9	.
COCCCNC(=S)NCCNc1nc2c(C)c(C)ccc2cc1C#N	i	17	-0.38	3	.
COc1ccc(N(CC(=O)NC2CCCCC2)C(=O)CNC(=O)c2ccco2)cc1	i	-12	0.46	-5	.
Cc1cc(NC(=O)CCN2CCC(C(N)=O)CC2)ccc1Br	i	-8	0.81	82*	-18
CCc1ccccc1NC(=S)N(CCN(C)C)Cc1cccs1	i	11	-0.18	-1	-7
CCn1c(-c2ccccc2)csc1=Nc1ccc(S(=O)(=O)O)cc1	i	-7	-0.09	55*	40
Cc1cccc(N2C(=O)c3cccc4c(N(C)CCO)ccc(c34)C2=O)c1	i	20	0.69	14	.
COc1cc2cccc(OC)c(=O)c2c(O)c1OC	i	-16	-1.6	4	21
CCOC(=O)C1(CCCc2ccccc2)CCN(Cc2cnc(C)s2)CC1	i	28	.	77*	.
CCOC(=O)C1(Cc2ccccc2C)CCCN(C(=O)CCc2cccnc2)C1 (stereo unspecified)	i	4	-0.67	-1	-71
Cc1csc(NC(=O)c2cc3c(C)nn(Cc4ccccc4Cl)c3s2)n1	i	33	-0.69	96*	8
NC(N)=N/N=C/c1ccc(OCc2ccc(Cl)cc2)cc1	i	82	-1.5	101*	16
Cc1ccc2cc(C(c3nnnn3Cc3ccccc3)N3CCN(c4ccccc4)CC3)c(=O)[nH]c2c1 (stereo unspecified)	i	-9	-0.51	93*	-121
COc1cccc(NC(=O)COC(=O)c2ccccc2C(=O)N2CCN(c3ccccc3)CC2)c1	i	3	0.23	10	.
CN1/C(=C\C=C(/C#N)C(=O)Nc2ccc(Cl)cc2)C(C)(C)c2ccccc21	+	5	.	88*	-44
O=C(c1ccco1)N1CCN(CCCCOc2ccc(F)cc2)CC1	i	-9	-0.41	91*	-14
CN(c1ccccc1)S(=O)(=O)c1ccc(C(=O)NCc2cccs2)cc1	.	.	-0.84	.	.
CCOC(=O)CN1C(=O)CN(c2ccc(C)c(C)c2)C1=O	i	-17	0.15	24	17
Cc1nc(SCC(=O)NCCc2ccccc2)nc(C)c1C	i	-28	0.14	0	-25
COC(=O)c1ccccc1OCCCN(C)C	i	2	0.21	-3	10
Cc1ccccc1[C@@H]1C(C#N)=C(N)S[C@H]1C(=O)c1ccccc1	i	39	0.02	9	15
SMILES	Autophagy mod	WT yeast gro inh	Ins promoter up	L major viab	Insulin prom inh
Cc1ccc(-c2cc(C(F)F)n3ncc(C(=O)N4CCN(c5ccccn5)CC4)c3n2)cc1	.	26	-0.48	100*	.
O=C(C[N+]1(CC#Cc2ccccc2)CCCCC1)c1ccccc1	i	-5	0.83	45	40
CCOC(=O)c1cc2c(N)c(C(=O)c3cc(C#N)c(SC)nc3C)sc2nc1C	+	-16	-0.09	6	.
O=C(CCc1ccc(Oc2cc([N+](=O)[O-])cc([N+](=O)[O-])c2)cc1)NC1CCCC1	i	2	-0.9	99*	-3
CN(Cc1ccccc1)S(=O)(=O)c1ccc2[nH]cc(C(=O)NCC3CCCO3)c(=O)c2c1 (stereo unspecified)	i	-13	.	99*	.
CCOC(=O)C1=C(C)N=C2SC(C(=O)OC)=CC(=O)N2C1c1ccc(OC)cc1 (stereo unspecified)	i	84*	.	7	-29
O=C(COC(=O)CCS(=O)(=O)c1ccc(Cl)cc1)NC1CCCCC1	i	12	0.68	-5	10
CN(C)C(=S)SCC(=O)Nc1ccc(Cl)cc1Cl	i	-10	-0.12	22	3
Cc1nn(C)c(N)c1C(O)(c1nccn1C)C(F)(F)F (stereo unspecified)	i	4	0.75	-3	.
C[n+]1cc(-c2ccccc2)n2c1CCCCC2	i	8	-0.26	-4	-3
CNc1ccccc1C(C)(C)c1cc(-c2cccc(OC)c2)no1	i	63*	-2.4	12	-70
FC(F)C(F)(F)c1cc(-c2ccc(Cl)cc2)n[nH]1	.	.	-0.1	.	.
O=C(/C=C/c1cccc([N+](=O)[O-])c1)NC(=S)Nc1ccccc1C(=O)O	i	-4	-0.82	4	-33
O=C(c1ccccc1F)N1CCN(CC2CC3C=CC2C3)CC1 (stereo unspecified)	i	38	0.19	59*	.
CCOC(=O)c1c(CN2CCCCC2)n(C)c2cc(Br)c(OC)cc12	i	23	-0.36	99*	22
COc1ccc(C2CC(=O)c3cnn(-c4nc(C)cc(C)n4)c3C2)cc1 (stereo unspecified)	i	11	.	78*	-40
Cc1cc(Br)ccc1OCCCCNCCO	i	6	-0.57	86*	54
Cc1cc(=O)[nH]c(N/N=C/c2ccccn2)n1	i	2	0.33	99*	38
CC1CCC(C(=O)c2c(O)c3ccccc3oc2=O)CC1 (stereo unspecified)	i	12	0.53	99*	-7
COc1ccc(C2C=C(c3ccc(Br)s3)Nc3ncnn32)cc1OC (stereo unspecified)	i	-10	-0.39	-6	.
Cc1ccc(Cl)cc1N1CCN(C(=O)Cc2cn(C)c3ccccc23)CC1	i	57	0.33	3	-10
O=C(N/N=C/c1ccccc1)c1sccc1OCc1ccc(F)cc1	i	6	-1.4	92*	11
O=C(c1cc(Cl)ccc1[N+](=O)[O-])N1CCc2ccccc2C1	i	1	0.32	-6	31
OC(COc1ccc(-c2ccccc2)cc1)CN1CCOCC1 (stereo unspecified)	i	0	0.06	93*	.
Clc1ccc2nc(-c3ccccn3)c(Nc3ccc4c(c3)OCO4)n2c1	i	73*	-0.21	100*	-253
SMILES	Autophagy mod	WT yeast gro inh	Ins promoter up	L major viab	Insulin prom inh
COc1cccc(CN(C)C(=O)c2cccc(OC3CCN(C4CCCC4)CC3)c2)c1	i	3	0.5	63*	.
CCN(CCO)Cc1csc2ccc(Br)cc12	i	-19	-0.63	99*	9
O=C(COC(=O)c1ccc(N2CCOCC2)c([N+](=O)[O-])c1)Nc1ccc2c(c1)OCO2	i	12	0.09	18	21
CC(=O)N(C)c1ccc(NC(=O)Nc2ccc(C)c(C)c2)cc1	i	1	0.36	15	.
Cc1cccc(N2CCN(C(=O)C3CCN(S(=O)(=O)c4cccc5nsnc45)CC3)CC2C)c1 (stereo unspecified)	i	14	-0.17	51*	17
CN(C)c1ccc(C2CNC(c3ccc(Cl)c([N+](=O)[O-])c3)c3[nH]c4ccccc4c32)cc1 (stereo unspecified)	.	.	-0.89	.	.
Cc1ccc2[nH]c(=O)c3cc(C(=O)NCCN4CCN(C)CC4)sc3c2c1	.	-2	1.1	7	.
N#Cc1cccc(C(c2nnnn2CCc2ccccc2)N2CCN(C3CCCCC3)CC2)c1 (stereo unspecified)	i	-2	0.1	81*	7
